# Reference: the supplement of paper PMC9262897, “Low-cost anti-mycobacterial drug discovery using engineered E. coli” (Nature Communications, 2022)
# Counter-ions that a name gives are not always drawn. ± gives the standard deviation of the averaged measurements.
# What was measured:
# Assay in all cases: growth (OD600 after 10 h); higher = more growth (less inhibition)
# [1] = tested on: E. coli TESEC Alr+ wild-type control; conditions: compound 0.1 mM; raw OD600 reference: median of DMSO wells 0.241, cell-free background 0.041
# Procedure: (§1)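 TESEC Mtb Alr E. coli, or the Alr+ wild-type control, in 384-well plates with Prestwick library compounds at 0.1 mM and 1% DMSO, across arabinose induction levels of 1E3 to 1E7 nM. Growth is read as OD600 after 10 h at 37 °C in triplicate biological replicates.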
# E. coli TESEC Mtb Alr [2] = conditions: compound 0.1 mM
# Procedure: as §1
# E. coli TESEC Mtb Asd = conditions: compound 0.1 mM
# Procedure: (§2)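 TESEC E. coli strains in which the native enzyme is deleted and replaced by arabinose-inducible Mtb Asd, DapB, CysH or TrpD, each grown in its selective medium. Strains were screened against the Prestwick library at 0.1 mM and 1% DMSO in 384-well format at low and high arabinose induction. Growth is read as OD600 after 10 h in triplicate.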
# E. coli TESEC Mtb DapB = conditions: compound 0.1 mM
# Procedure: as §2
# E. coli TESEC Mtb Alr [3] = conditions: compound 0.1 mM; remark: listed apart in the source
# Procedure: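 TESEC Mtb Alr E. coli (ΔaraC ΔtolC ΔentC Δalr ΔdadX, arabinose-inducible Mtb Alr) or the Alr+ wild-type control strain, grown in defined M9-fructose medium without D-alanine in 96-well plates with Prestwick library compounds at 0.1 mM and 1% DMSO. Low Alr induction is 0.1 µM arabinose and high induction is 10 mM arabinose.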
# [4] = arabinose 1000 nM, raw OD600 reference: median of DMSO wells 0.294, cell-free background 0.041
# [5] = arabinose 10000 nM, raw OD600 reference: median of DMSO wells 0.264, cell-free background 0.041
# [6] = arabinose 100000 nM, raw OD600 reference: median of DMSO wells 0.201, cell-free background 0.041
# [7] = arabinose 1000000 nM, raw OD600 reference: median of DMSO wells 0.193, cell-free background 0.041
# [8] = arabinose 10000000 nM, raw OD600 reference: median of DMSO wells 0.146, cell-free background 0.041
# [9] = arabinose induction (level): High, raw OD600 reference: median of DMSO wells 0.331, cell-free background 0.041
# [10] = arabinose induction (level): Low, raw OD600 reference: median of DMSO wells 0.417, cell-free background 0.041
# [11] = arabinose induction (level): High, raw OD600 reference: median of DMSO wells […], cell-free background 0.041
# [12] = arabinose induction (level): Low, raw OD600 reference: median of DMSO wells 0.227, cell-free background 0.041
# [13] = arabinose 100 nM, raw OD600 reference: median of DMSO wells 0.413, cell-free background 0.052
# [14] = arabinose 10000000 nM, raw OD600 reference: median of DMSO wells […], cell-free background 0.052
Structure (SMILES),growth [1],growth (E. coli TESEC Mtb Alr [2]; [4]),growth (E. coli TESEC Mtb Alr [2]; [5]),growth (E. coli TESEC Mtb Alr [2]; [6]),growth (E. coli TESEC Mtb Alr [2]; [7]),growth (E. coli TESEC Mtb Alr [2]; [8]),growth (E. coli TESEC Mtb Asd; [9]),growth (E. coli TESEC Mtb Asd; [10]),growth (E. coli TESEC Mtb DapB; [11]),growth (E. coli TESEC Mtb DapB; [12]),growth (E. coli TESEC Mtb Alr [3]; [13]),growth (E. coli TESEC Mtb Alr [3]; [14])
CCOC(=O)c1ccc(OC(=O)CCCCCNC(=N)N)cc1 [Gabexate mesilate],0.15 ± 0.014,0.179 ± 0.0036,0.158 ± 0.0034,0.109 ± 0.0039,0.0891 ± 0.0033,0.14 ± 0.0019,0.135 ± 0.015,0.147 ± 0.017,0.177 ± 0.0061,0.16 ± 0.011,0.396 ± 0.013,0.123 ± 0.0081
OC[C@H]1O[C@@H](Oc2ccc(O)cc2)[C@H](O)[C@@H](O)[C@@H]1O [Arbutin],0.245 ± 0.012,0.325 ± 0.02,0.272 ± 0.011,0.193 ± 0.021,0.191 ± 0.0053,0.144 ± 0.0033,0.21 ± 0.011,0.362 ± 0.092,0.209 ± 0.003,0.246 ± 0.051,0.403 ± 0.017,0.317 ± 0.013
C[C@H](N)[C@H](O)c1cccc(O)c1 [Metaraminol bitartrate],0.245 ± 0.015,0.278 ± 0.0096,0.267 ± 0.0062,0.186 ± 0.013,0.185 ± 0.0027,0.153 ± 0.018,0.333 ± 0.062,0.415 ± 0.029,0.208 ± 0.014,0.23 ± 0.024,0.426 ± 0.0087,0.356 ± 0.0097
CC(C)NCC(O)COc1ccc(CCOCC2CC2)cc1 (configuration not stated) [Betaxolol hydrochloride],0.222 ± 0.0081,0.301 ± 0.0039,0.26 ± 0.0051,0.232 ± 0.034,0.179 ± 0.014,0.161 ± 0.0056,0.264 ± 0.049,0.359 ± 0.069,0.235 ± 0.026,0.246 ± 0.011,0.404 ± 0.011,0.341 ± 0.014
O=P(O)(O)C(Cl)(Cl)P(=O)(O)O [Clodronate],0.248 ± 0.0073,0.308 ± 0.021,0.284 ± 0.005,0.188 ± 0.016,0.193 ± 0.0024,0.14 ± 0.0033,0.336 ± 0.042,0.403 ± 0.025,0.223 ± 0.024,0.212 ± 0.024,0.411 ± 0.0072,0.303 ± 0.0027
COc1ccc(C(=O)NCc2cccnc2)cc1C(=O)NCc1cccnc1 [Picotamide monohydrate],0.234 ± 0.013,0.264 ± 0.034,0.258 ± 0.0067,0.189 ± 0.02,0.161 ± 0.0041,0.132 ± 0.0031,0.256 ± 0.042,0.41 ± 0.037,0.189 ± 0.0065,0.228 ± 0.034,0.4272 ± 0.0023,0.321 ± 0.024
CC(C(=O)O)c1ccc(C(=O)c2cccs2)cc1 (configuration not stated) [Suprofen],0.2321 ± 0.0022,0.263 ± 0.015,0.254 ± 0.008,0.205 ± 0.0094,0.214 ± 0.0056,0.138 ± 0.0024,0.368 ± 0.056,0.365 ± 0.054,0.213 ± 0.0048,0.196 ± 0.029,0.382 ± 0.01,0.3826 ± 0.0029
CCOC(=O)Nc1ccc2c(c1)N(C(=O)CCN1CCOCC1)c1ccccc1S2 [Moricizine hydrochloride],0.157 ± 0.0017,0.202 ± 0.0069,0.222 ± 0.0081,0.196 ± 0.012,0.1097 ± 0.00081,0.14 ± 0.0063,0.175 ± 0.018,0.228 ± 0.083,0.168 ± 0.0088,0.199 ± 0.022,0.3937 ± 0.0035,0.258 ± 0.022
CO/N=C(\C(=O)N[C@@H]1C(=O)N2C(C(=O)O)=C(C[N+]3(C)CCCC3)CS[C@H]12)c1csc(N)n1 [Cefepime hydrochloride],0.0426 ± 0.00078,0.0381 ± 0.00085,0.0472 ± 0.0016,0.03857 ± 0.00031,0.0612 ± 0.0025,0.048 ± 0.00053,0.197 ± 0.017,0.188 ± 0.012,0.182 ± 0.0028,0.173 ± 0.011,0.0455 ± 0.00017,0.0731 ± 0.0077
CN(C)[C@@H]1C(=O)C(C(N)=O)=C(O)[C@@]2(O)C(=O)C3=C(O)c4c(O)ccc(Cl)c4[C@@H](O)[C@H]3C[C@@H]12 [Demeclocycline hydrochloride],0.0424 ± 0.00081,0.0502 ± 0.0039,0.0459 ± 0.0013,0.0479 ± 0.0019,0.0435 ± 0.00079,0.0452 ± 0.0007,0.0573 ± 0.0014,0.0773 ± 0.029,0.0577 ± 0.0035,0.0559 ± 0.002,0.0561 ± 0.0037,0.05407 ± 0.00042
O=C(O)c1cc(=O)c2c(OCC(O)COc3cccc4oc(C(=O)O)cc(=O)c34)cccc2o1 [Cromolyn disodium salt],0.2571 ± 0.0016,0.311 ± 0.019,0.275 ± 0.0036,0.21 ± 0.014,0.201 ± 0.011,0.14 ± 0.0057,0.389 ± 0.04,0.489 ± 0.01,0.189 ± 0.013,0.228 ± 0.034,0.403 ± 0.011,0.361 ± 0.01
CCn1cc(C(=O)O)c(=O)c2cc(F)c(N3CCN(C)CC3)cc21 [Pefloxacine],0.0478 ± 0.00026,0.0453 ± 0.00047,0.0396 ± 0.00047,0.0454 ± 0.0017,0.04 ± 0.00096,0.05157 ± 0.0004,0.0645 ± 0.0063,0.0631 ± 0.0043,0.0696 ± 0.0096,0.0585 ± 0.002,0.0539 ± 0.00064,0.0515 ± 0.00064
COC(=O)C1=C(C)NC(C)=C(C(=O)OC(C)C)C1c1cccc2nonc12 (configuration not stated) [Isradipine],0.149 ± 0.0056,0.206 ± 0.0037,0.254 ± 0.015,0.164 ± 0.0057,0.0817 ± 0.0022,0.154 ± 0.0037,0.166 ± 0.018,0.259 ± 0.041,0.19 ± 0.019,0.21 ± 0.011,0.394 ± 0.01,0.167 ± 0.038
CC1CC(OC(=O)c2ccccc2O)CC(C)(C)C1 (configuration not stated) [Homosalate],0.248 ± 0.0027,0.3 ± 0.005,0.263 ± 0.019,0.199 ± 0.03,0.18 ± 0.0023,0.15 ± 0.0039,0.202 ± 0.011,0.332 ± 0.052,0.194 ± 0.018,0.205 ± 0.027,0.3918 ± 0.0032,0.332 ± 0.016
O=C(OCC(O)CO)c1ccccc1Nc1ccnc2cc(Cl)ccc12 (configuration not stated) [Glafenine hydrochloride],0.116 ± 0.0048,0.146 ± 0.006,0.164 ± 0.017,0.187 ± 0.026,0.102 ± 0.0023,0.144 ± 0.0045,0.253 ± 0.04,0.17 ± 0.021,0.196 ± 0.0089,0.276 ± 0.059,0.384 ± 0.022,0.149 ± 0.02
N=C(N)NC(=N)NCCc1ccccc1 [Phenformin hydrochloride],0.2497 ± 0.002,0.279 ± 0.014,0.274 ± 0.0079,0.2 ± 0.02,0.186 ± 0.0089,0.137 ± 0.0039,0.378 ± 0.07,0.405 ± 0.067,0.203 ± 0.0056,0.211 ± 0.012,0.416 ± 0.0069,0.3729 ± 0.003
